The supplement of paper PMC10849652
Of roughly 8,800 targets only a part is listed; those with a hit were picked by preference. About 0.5% of all pairs of compound and target were hits.

Tests used:
Assay in all cases: log2 fold change, soluble protein after heating vs DMSO (PISA); higher = thermal stabilisation; K562 lysate, 10 uM; active = over 0.2 and 3.5 SD of the protein, either way, in both replicates (recomputed)
[1] = compound: CCCS(=O)(=O)Nc1ccc(F)c(C(=O)c2c[nH]c3ncc(-c4ccc(Cl)cc4)cc23)c1F [vemurafenib]
Method in brief: (§1)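 Soluble protein was defined as the supernatant remaining after 21,000xg for 90 min, following pooling of heated aliquots and adjustment to 0.5% NP-40 at 4°C. Before that, crude K562 extract at 1 mg/mL protein in PBS pH 7.4 with 1 mM MgCl2 was treated with 10 μM compound for 30 min and heated for 3 min across 48°C-58°C. Quantification used TMTpro 16plex LC-MS/MS with channel sums equalised, and values are log-two fold changes in thermal stability relative to solvent controls from duplicates.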

[2] = compound: CCCS(=O)(=O)Nc1ccc(F)c(C(=O)c2c[nH]c3ncc(Cl)cc23)c1F
Method in brief: as §1

[3] = compound: CCN(CCCOc1ccc2c(Nc3cc(CC(=O)Nc4cccc(F)c4)[nH]n3)ncnc2c1)CCOP(=O)(O)O [barasertib]
Method in brief: as §1

[4] = compound: CC[C@@H]1C(=O)N(C)c2cnc(Nc3ccc(C(=O)NC4CCN(C)CC4)cc3OC)nc2N1C1CCCC1
Method in brief: as §1

[5] = compound: CC[C@@H]1C(=O)N(C)c2cnc(Nc3ccc(C(=O)N[C@H]4CC[C@H](N5CCN(CC6CC6)CC5)CC4)cc3OC)nc2N1C(C)C [volasertib]
Method in brief: as §1

[6] = compound: CCn1c(C(=O)N(C2CC2)C2CC2)cc2c3c(ncn3C)c(Nc3cc(C)n(C)n3)nc21
Method in brief: as §1

[7] = compound: CCn1cc(-c2ccnc3[nH]c(-c4cccc(CN(C)C)c4)cc23)c(-c2ccc(NC(=O)N(C)C)cc2)n1
Method in brief: as §1

[8] = compound: CN1CCC(CNc2ccc3ncc(-c4cccc(OC(F)(F)F)c4)n3n2)CC1
Method in brief: as §1

[9] = compound: CN1CCN(CCOc2cc(OC3CCOCC3)c3c(Nc4c(Cl)ccc5c4OCO5)ncnc3c2)CC1 [saracatinib]
Method in brief: as §1

[10] = compound: CN1CCN(c2nc(C3=C(c4c[nH]c5ccccc45)C(=O)NC3=O)c3ccccc3n2)CC1 [sotrastaurin]
Method in brief: as §1

[11] = compound: CN1CC[C@H](c2c(O)cc(O)c3c(=O)cc(-c4ccccc4Cl)oc23)[C@H](O)C1 [alvocidib]
Method in brief: as §1

[12] = compound: CN1CCc2c(c3ccccc3n2Cc2ccc(C(=O)NO)cc2)C1 [Tubastatin A]
Method in brief: as §1

[13] = compound: CNC(=O)C1=CC=CC=C1NC2=NC(=NC=C2Cl)NC3=C(C=C(C=C3)N4CCOCC4)OC
Method in brief: as §1

[14] = compound: CNC(=O)c1ccc(Nc2ncc(C(F)(F)F)c(NCc3nccnc3N(C)S(C)(=O)=O)n2)cc1 [defactinib]
Method in brief: as §1

[15] = compound: CNc1nc(-c2ccc3c(N)n[nH]c3c2)cc(N2C[C@@H](C(=O)NC3CCCCC3)CC[C@H]2C)n1
Method in brief: as §1

[16] = compound: COC(=O)N[C@@H](C)CNc1nccc(-c2cn(C(C)C)nc2-c2cc(Cl)cc(NS(C)(=O)=O)c2F)n1 [encorafenib]
Method in brief: as §1

[17] = compound: COC(=O)[C@H](CCSC)NC(=O)C1=C(C=C(C=C1)NC[C@H](CS)N)C2=CC=CC=C2
Method in brief: as §1

[18] = compound: COc1cc(Nc2ncc3c(n2)-c2ccc(Cl)cc2C(c2c(F)cccc2OC)=NC3)ccc1C(=O)O [alisertib]
Method in brief: as §1

[19] = compound: COc1cc2nc(-c3cc(F)ccc3O)nc(N[C@@H]3CNC[C@H]3C(C)(C)O)c2cc1OC
Method in brief: as §1

[20] = compound: COc1cc2ncnc(Nc3ccc(F)c(Cl)c3)c2cc1OCCCN1CCOCC1 [gefitinib]
Method in brief: as §1

Measured: log2 fold change

STK11IP (UniProt Q8N1F8)
inactive: [1] -0.016 | [2] 0.018 | [3] -0.04 | [4] 0.075 | [5] -0.067 | [6] 0.002 | [7] 0.015 | [8] -0.072 | [9] 0.012 | [10] 0.016 | [11] 0.013 | [12] -0.005 | [13] -0.025 | [14] 0.041 | [15] -0.014 | [16] 0.053 | [17] 0.062 | [18] -0.026 | [19] 0.025 | [20] 0.069

TAF6L (UniProt Q9Y6J9)
Chain of UniProt Q9Y6J9 (Q9Y6J9 whole entry, looked up): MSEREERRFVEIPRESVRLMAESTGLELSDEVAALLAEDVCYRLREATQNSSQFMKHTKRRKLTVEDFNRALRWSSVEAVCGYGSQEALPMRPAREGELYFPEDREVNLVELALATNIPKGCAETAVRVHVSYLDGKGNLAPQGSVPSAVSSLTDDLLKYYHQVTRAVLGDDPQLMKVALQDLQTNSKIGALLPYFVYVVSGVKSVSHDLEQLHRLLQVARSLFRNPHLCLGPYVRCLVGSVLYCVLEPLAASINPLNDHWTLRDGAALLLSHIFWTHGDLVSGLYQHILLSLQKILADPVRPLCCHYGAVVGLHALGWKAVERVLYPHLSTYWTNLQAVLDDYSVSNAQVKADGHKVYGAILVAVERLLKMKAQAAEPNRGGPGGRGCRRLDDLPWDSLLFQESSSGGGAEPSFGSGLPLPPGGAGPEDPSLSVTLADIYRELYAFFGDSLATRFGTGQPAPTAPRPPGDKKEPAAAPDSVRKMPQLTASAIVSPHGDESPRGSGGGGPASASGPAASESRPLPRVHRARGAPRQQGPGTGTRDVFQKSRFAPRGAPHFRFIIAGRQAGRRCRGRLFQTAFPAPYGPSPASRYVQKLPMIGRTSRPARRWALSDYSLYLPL
inactive: [1] -0.029 | [2] 0.035 | [3] -0.05 | [5] -0.007 | [6] -0.015 | [7] 0.018 | [8] 0.022 | [9] 0.029 | [10] 0.05 | [11] 0.018 | [12] -0.109 | [13] -0.035 | [14] 0.001 | [15] -0.116 | [16] 0.096 | [17] -0.051 | [18] 0.006 | [19] 0.006 | [20] -0.046
active: [4] -0.245

SRRT (UniProt Q9BXP5)
inactive: [1] 0.012 | [2] 0.012 | [3] -0.008 | [4] -0.039 | [5] -0.08 | [6] 0.042 | [7] 0.061 | [8] -0.1 | [9] -0.016 | [10] 0.02 | [11] 0.014 | [12] -0.195 | [13] 0.008 | [14] -0.013 | [15] -0.02 | [16] 0.024 | [17] 0.202 | [18] 0.03 | [19] -0.01 | [20] 0.009

SNRPD3 (UniProt P62318)
Chain of UniProt P62318 (P62318 whole entry, looked up): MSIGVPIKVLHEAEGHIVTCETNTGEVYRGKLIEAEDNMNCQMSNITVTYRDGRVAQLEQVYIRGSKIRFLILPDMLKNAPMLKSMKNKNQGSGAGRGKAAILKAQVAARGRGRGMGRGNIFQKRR
inactive: [1] 0.022 | [2] -0.012 | [3] -0.006 | [4] -0.049 | [5] -0.004 | [6] 0.052 | [7] -0.254 | [8] 0.135 | [9] 0.046 | [10] 0.024 | [11] -0.121 | [12] 0.014 | [13] -0.003 | [14] -0.046 | [15] -0.068 | [16] -0.014 | [17] 0.027 | [18] 0.017 | [19] 0.022 | [20] 0.052

SNW1 (UniProt Q13573)
Chain of UniProt Q13573 (Q13573 whole entry, looked up): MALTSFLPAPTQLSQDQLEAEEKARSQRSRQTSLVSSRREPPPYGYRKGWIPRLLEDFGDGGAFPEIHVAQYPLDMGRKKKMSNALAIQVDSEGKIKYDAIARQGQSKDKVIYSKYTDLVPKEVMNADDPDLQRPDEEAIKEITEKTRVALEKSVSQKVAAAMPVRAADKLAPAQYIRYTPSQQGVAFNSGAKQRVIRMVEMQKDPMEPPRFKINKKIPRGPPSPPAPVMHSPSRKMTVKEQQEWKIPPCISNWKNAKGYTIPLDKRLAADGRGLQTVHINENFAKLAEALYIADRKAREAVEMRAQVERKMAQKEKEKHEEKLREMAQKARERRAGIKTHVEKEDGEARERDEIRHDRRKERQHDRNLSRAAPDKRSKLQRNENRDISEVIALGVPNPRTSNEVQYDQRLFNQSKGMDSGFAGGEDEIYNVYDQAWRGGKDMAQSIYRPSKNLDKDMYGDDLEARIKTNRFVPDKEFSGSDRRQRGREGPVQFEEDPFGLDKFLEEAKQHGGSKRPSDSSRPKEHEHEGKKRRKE
inactive: [1] 0.019 | [2] 0.01 | [3] -0.019 | [4] 0.07 | [5] -0.021 | [6] 0 | [7] 0.191 | [8] -0.037 | [9] 0.016 | [10] -0.037 | [11] 0.023 | [12] 0.051 | [13] 0.02 | [14] 0.006 | [15] 0.073 | [16] 0.02 | [17] -0.119 | [18] 0.014 | [19] -0.003 | [20] -0.03

SYNRG (UniProt Q9UMZ2)
inactive: [1] -0.006 | [2] 0.022 | [3] 0.015 | [4] 0.037 | [5] 0 | [6] -0.019 | [7] 0.017 | [8] -0.1 | [9] 0.013 | [10] -0.009 | [11] 0.026 | [12] -0.016 | [13] -0.021 | [14] 0.015 | [15] 0.002 | [16] -0.004 | [17] 0.024 | [18] 0.033 | [19] 0.003 | [20] -0.006

SQLE (UniProt Q14534)
inactive: [1] 0.036 | [2] -0.01 | [3] 0.103 | [4] 0.051 | [5] 0.073 | [6] -0.063 | [7] -0.06 | [8] -0.02 | [9] 0.077 | [10] 0.065 | [11] 0.003 | [13] 0.018 | [14] -0.009 | [15] -0.022 | [16] 0.002 | [18] 0.059 | [19] -0.015 | [20] -0.045
active: [12] 0.377 | [17] 0.437

SPATA5 (UniProt Q8NB90)
inactive: [1] 0.015 | [2] 0.005 | [3] 0.02 | [4] -0.021 | [5] -0.068 | [6] 0.011 | [7] -0.024 | [8] -0.052 | [9] -0.001 | [10] 0.007 | [11] 0.033 | [12] -0.101 | [13] 0.007 | [14] 0.029 | [15] 0.085 | [16] 0.04 | [17] 0.008 | [18] 0.025 | [19] 0.004 | [20] -0.024

SP1 (UniProt P08047)
Chain of UniProt P08047 (P08047 whole entry, looked up): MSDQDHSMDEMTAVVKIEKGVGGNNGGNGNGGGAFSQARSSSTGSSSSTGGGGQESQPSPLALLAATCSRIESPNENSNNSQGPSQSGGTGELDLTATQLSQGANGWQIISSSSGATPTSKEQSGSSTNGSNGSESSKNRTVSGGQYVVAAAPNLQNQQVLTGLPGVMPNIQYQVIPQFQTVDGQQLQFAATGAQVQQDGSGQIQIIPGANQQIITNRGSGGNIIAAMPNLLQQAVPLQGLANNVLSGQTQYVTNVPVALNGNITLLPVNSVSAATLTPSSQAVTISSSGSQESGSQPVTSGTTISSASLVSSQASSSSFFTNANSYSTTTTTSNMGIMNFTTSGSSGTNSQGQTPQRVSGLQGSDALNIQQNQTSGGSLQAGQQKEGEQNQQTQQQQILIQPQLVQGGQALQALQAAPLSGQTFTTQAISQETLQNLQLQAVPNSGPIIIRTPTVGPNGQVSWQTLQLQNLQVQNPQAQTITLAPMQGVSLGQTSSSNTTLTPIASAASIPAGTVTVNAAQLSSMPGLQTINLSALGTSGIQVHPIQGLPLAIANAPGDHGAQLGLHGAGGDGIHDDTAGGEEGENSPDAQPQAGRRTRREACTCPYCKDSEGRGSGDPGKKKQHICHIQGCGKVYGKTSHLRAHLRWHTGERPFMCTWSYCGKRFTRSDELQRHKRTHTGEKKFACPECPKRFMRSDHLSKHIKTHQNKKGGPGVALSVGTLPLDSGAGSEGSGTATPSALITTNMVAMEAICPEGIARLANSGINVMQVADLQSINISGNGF
inactive: [1] -0.115 | [2] 0.056 | [3] 0.045 | [4] 0.015 | [5] 0.043 | [6] -0.008 | [7] -0.061 | [8] 0.019 | [9] 0.037 | [10] -0.154 | [11] -0.017 | [12] -0.013 | [13] 0.053 | [14] 0.03 | [15] 0.104 | [16] 0.073 | [17] -0.087 | [18] 0.005 | [19] -0.06 | [20] 0.003

SRSF9 (UniProt Q13242)
Chain of UniProt Q13242 (Q13242 whole entry, looked up): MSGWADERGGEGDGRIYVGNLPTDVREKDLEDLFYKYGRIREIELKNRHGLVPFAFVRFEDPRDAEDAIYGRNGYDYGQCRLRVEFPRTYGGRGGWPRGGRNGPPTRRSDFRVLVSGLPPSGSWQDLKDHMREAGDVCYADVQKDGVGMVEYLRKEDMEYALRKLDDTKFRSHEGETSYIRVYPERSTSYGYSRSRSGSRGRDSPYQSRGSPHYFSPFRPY
inactive: [1] -0.104 | [2] 0.009 | [3] 0.049 | [4] -0.05 | [5] -0.029 | [6] 0.03 | [7] -0.006 | [8] -0.029 | [9] -0.021 | [10] -0.064 | [11] -0.021 | [12] -0.165 | [13] 0.002 | [14] -0.054 | [15] -0.044 | [16] 0 | [17] -0.084 | [18] -0.013 | [19] -0.017 | [20] -0.022

SPHK1 isoform 2 (UniProt Q9NYA1)
Chain of UniProt Q9NYA1 (Q9NYA1 whole entry, looked up): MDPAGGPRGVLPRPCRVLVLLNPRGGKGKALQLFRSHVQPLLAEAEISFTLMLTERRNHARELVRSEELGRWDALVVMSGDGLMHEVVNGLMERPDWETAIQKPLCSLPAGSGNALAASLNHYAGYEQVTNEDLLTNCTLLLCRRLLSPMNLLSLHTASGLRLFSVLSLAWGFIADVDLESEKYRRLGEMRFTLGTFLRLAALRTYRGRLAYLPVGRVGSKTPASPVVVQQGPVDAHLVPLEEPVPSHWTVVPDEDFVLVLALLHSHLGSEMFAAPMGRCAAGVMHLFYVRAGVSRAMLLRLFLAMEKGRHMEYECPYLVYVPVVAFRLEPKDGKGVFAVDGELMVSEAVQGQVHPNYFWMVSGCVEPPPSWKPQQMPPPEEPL
inactive: [1] -0.009 | [2] 0.034 | [3] 0.008 | [4] -0.051 | [5] -0.022 | [6] 0.171 | [7] -0.003 | [8] 0.056 | [9] 0.086 | [10] 0.029 | [11] 0.023 | [12] -0.114 | [13] 0.046 | [14] 0.076 | [15] -0.175 | [16] 0.018 | [17] 0.006 | [18] 0.045 | [19] 0.022 | [20] 0.069

SULT1A1 (UniProt P50225)
Chain of UniProt P50225 (P50225 whole entry, looked up): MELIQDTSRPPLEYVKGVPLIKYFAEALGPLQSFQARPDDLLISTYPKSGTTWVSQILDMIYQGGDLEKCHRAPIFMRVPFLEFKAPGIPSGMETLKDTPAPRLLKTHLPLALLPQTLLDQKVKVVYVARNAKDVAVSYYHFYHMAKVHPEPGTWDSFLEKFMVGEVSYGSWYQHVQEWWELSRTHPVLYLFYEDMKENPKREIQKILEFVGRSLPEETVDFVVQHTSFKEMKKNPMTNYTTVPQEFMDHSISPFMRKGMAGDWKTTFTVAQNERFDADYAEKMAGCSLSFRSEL
inactive: [1] 0.014 | [2] 0.004 | [3] -0.017 | [4] 0.032 | [5] -0.046 | [6] -0.016 | [7] 0.014 | [8] -0.009 | [9] 0.037 | [10] -0.009 | [11] 0.031 | [12] -0.043 | [13] 0.018 | [14] -0.11 | [15] 0.06 | [16] 0.026 | [17] 0.017 | [18] 0.036 | [19] -0.005 | [20] -0.011

SVIP (UniProt Q8NHG7)
Chain of UniProt Q8NHG7 (Q8NHG7 whole entry, looked up): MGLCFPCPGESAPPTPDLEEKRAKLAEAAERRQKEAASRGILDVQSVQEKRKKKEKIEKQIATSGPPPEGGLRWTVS
inactive: [1] -0.014 | [2] 0.014 | [3] 0.051 | [4] 0.079 | [5] 0.095 | [6] -0.11 | [7] 0.033 | [8] 0.005 | [9] 0 | [10] -0.086 | [11] -0.014 | [12] 0.028 | [13] -0.017 | [14] 0.025 | [15] 0.098 | [16] -0.042 | [17] -0.055 | [18] 0.05 | [19] -0.039 | [20] -0.099

SLC25A17 (UniProt O43808)
Chain of UniProt O43808 (O43808 whole entry, looked up): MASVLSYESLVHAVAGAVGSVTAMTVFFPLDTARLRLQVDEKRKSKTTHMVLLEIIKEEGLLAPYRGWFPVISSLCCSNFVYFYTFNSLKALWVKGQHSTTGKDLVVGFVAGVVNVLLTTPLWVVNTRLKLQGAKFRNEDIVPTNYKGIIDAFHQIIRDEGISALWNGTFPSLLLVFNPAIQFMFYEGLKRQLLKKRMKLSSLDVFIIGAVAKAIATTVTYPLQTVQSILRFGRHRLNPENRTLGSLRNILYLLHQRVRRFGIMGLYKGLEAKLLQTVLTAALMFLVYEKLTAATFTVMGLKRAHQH
inactive: [1] -0.035 | [2] -0.031 | [3] 0.02 | [4] 0.066 | [5] 0.04 | [6] -0.043 | [7] -0.119 | [8] 0.103 | [9] 0.041 | [10] 0.015 | [11] -0.216 | [12] 0.094 | [13] 0.007 | [14] -0.036 | [15] 0.006 | [16] 0.004 | [17] -0.009 | [18] 0.019 | [19] -0.011 | [20] 0.026

SNAP23 (UniProt O00161)
Chain of UniProt O00161 (O00161 whole entry, looked up): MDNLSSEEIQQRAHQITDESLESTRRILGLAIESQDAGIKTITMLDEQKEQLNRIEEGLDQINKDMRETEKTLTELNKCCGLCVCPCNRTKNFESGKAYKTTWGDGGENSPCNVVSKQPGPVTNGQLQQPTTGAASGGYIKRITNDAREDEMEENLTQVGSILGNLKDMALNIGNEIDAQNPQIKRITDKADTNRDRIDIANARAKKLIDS
inactive: [1] 0.013 | [2] -0.025 | [3] 0.041 | [4] -0.009 | [5] 0.034 | [6] 0.033 | [7] 0.025 | [8] 0.014 | [9] -0.011 | [10] -0.001 | [11] 0.035 | [12] 0.015 | [13] -0.027 | [14] -0.002 | [15] -0.01 | [16] 0 | [17] -0.033 | [18] -0.015 | [19] 0.005 | [20] 0.02

SMC4 (UniProt Q9NTJ3)
Chain of UniProt Q9NTJ3 (Q9NTJ3 whole entry, looked up): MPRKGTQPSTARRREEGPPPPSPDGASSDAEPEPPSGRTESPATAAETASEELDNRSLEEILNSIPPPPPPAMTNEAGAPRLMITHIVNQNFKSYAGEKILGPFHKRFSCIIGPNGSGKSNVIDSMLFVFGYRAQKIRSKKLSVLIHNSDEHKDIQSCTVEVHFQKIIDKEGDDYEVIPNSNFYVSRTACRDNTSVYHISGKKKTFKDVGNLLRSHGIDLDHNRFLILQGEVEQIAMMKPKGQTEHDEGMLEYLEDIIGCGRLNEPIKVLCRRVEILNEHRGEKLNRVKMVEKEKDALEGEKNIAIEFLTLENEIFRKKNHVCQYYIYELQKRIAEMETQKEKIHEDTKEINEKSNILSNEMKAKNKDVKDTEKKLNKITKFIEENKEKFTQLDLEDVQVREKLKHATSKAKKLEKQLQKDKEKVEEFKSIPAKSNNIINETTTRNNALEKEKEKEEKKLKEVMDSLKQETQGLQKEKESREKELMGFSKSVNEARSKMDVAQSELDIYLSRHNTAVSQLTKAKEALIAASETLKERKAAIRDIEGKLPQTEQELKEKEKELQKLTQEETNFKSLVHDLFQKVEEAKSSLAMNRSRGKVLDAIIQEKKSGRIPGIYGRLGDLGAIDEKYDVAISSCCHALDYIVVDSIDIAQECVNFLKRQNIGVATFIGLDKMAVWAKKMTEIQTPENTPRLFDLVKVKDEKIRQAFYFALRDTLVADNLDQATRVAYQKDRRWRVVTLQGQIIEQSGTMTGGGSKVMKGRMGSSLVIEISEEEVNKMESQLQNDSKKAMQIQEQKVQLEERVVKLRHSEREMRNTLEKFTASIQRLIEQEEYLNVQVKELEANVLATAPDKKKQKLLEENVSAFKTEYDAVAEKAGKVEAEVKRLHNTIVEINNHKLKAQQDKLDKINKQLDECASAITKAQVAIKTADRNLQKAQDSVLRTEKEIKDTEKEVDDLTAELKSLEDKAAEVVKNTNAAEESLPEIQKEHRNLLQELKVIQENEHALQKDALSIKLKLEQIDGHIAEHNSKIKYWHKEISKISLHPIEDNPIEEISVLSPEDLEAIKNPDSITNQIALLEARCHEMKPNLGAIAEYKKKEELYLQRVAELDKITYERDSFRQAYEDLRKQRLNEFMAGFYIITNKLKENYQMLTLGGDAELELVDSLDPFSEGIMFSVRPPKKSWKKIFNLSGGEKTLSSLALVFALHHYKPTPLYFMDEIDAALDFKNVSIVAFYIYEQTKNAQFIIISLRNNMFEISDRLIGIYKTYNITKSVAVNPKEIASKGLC
inactive: [1] 0.002 | [2] 0.001 | [3] 0.022 | [4] -0.059 | [5] -0.041 | [6] 0.006 | [7] 0.053 | [8] -0.118 | [9] 0.015 | [10] 0.012 | [11] 0.03 | [12] -0.079 | [13] -0.006 | [14] -0.003 | [15] -0.008 | [16] 0.004 | [17] 0.024 | [18] 0.001 | [19] 0 | [20] -0.024
